# VDR inh = Inhibitors of the vitamin D receptor (VDR): qHTS. VDR-SRC2-3 peptide fluorescence polarization, 2 h. Potency, µM, actives largely listed as inhibitors. 400,000 compounds, 0.93% hits. Vitamin D3 receptor (Homo sapiens), P11473. AID 504847, 2011
#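 FP read-out; VDR + SRC2-3 coactivator peptide; 23 nl compound by pintool; 2 h RT incubation; reagents held at 4 deg C, protected from light.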
# PLK1 PBD block = qHTS for Inhibitors of PLK1-PDB (polo-like kinase 1 - polo-box domain): Primary Screen; Serine/threonine-protein kinase PLK1 (Homo sapiens), P53350; Plk1 PBD binding of FITC phosphopeptide, fluorescence polarization; Potency, µM, actives largely listed as inhibitors; 360,000 compounds, 2.8% hits; note: series mostly up to about 57 µM; nearly all actives have a fitted effect of over 65% in size
# CCT modulator = High-Throughput Screening for Modulators of Cytosolic Chaperonin Activity; purified chaperonin ATPase assay, HTRF ADP detection, 30 min; activity change, % (test concentration not listed), hits read low; 360,000 compounds, 0.3% hits; AID 651819, 2012; in the data active = activity change below about -30%
#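 ATPase activity: ADP formed was measured by HTRF Transcreener (665/615 nm ratio) after 30 min at 37 deg C with 10 uM ATP. Compounds screened at one 76 uM concentration against 40 or 20 nM TRiC in Tris pH 7.4/KCl/MgCl2/DTT buffer.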
# Sfp PPTase inh = qHTS Assay for Inhibitors of Bacillus subtilis Sfp phosphopantetheinyl transferase (PPTase); 4'-phosphopantetheinyl transferase ffp (Bacillus subtilis), Q9F4F7; Biochemical Sfp PPTase activity, qHTS; Potency, µM, actives largely listed as inhibitors; 310,000 compounds, 3.5% hits; AID 1490, 2009;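 note: the enzyme is Sfp with the accession as filed and its product quenches rhodamine fluorescence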
#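 Reaction rates are the 30-min fluorescence difference (ex 525, em 598 nm) in wells containing 15 nM Sfp, 5 uM rhodamine-CoA and 12.5 uM BHQ-2-YbbR at pH 7.6 with 10 mM MgCl2.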
# G9a block = qHTS Assay for Inhibitors of Histone Lysine Methyltransferase G9a; Histone-lysine N-methyltransferase EHMT2 (Homo sapiens), Q96KQ7; G9a H3K9 monomethylation, AlphaScreen, 2 h; Potency, µM (top dose mostly 102 µM), usual class: inhibitors; 350,000 compounds, 8.8% hits; AID 504332, 2011; note: nearly all actives have a fitted effect of over 75% in size
# Target sequence (Q96KQ7 913-1193 limits assumed): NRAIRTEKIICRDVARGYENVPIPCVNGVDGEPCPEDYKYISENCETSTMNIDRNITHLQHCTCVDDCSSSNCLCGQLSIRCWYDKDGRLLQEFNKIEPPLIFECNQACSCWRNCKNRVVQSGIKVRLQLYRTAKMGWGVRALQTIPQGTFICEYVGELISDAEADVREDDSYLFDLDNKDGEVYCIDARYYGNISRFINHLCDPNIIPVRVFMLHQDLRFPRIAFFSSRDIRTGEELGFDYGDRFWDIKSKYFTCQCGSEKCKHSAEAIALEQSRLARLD
#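 Step 1: enzyme (final 20 nM) with compound, 15 min RT. Step 2: substrate peptide 500 nM and SAM 20 uM, 2 h RT. Step 3: anti-H3K9me1 antibody and AlphaScreen beads, 10 min, then plate read.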
# Mm-Cpn inhibitor = Inhibitors of TCP-1 ring complex (TRiC) of Methanococcus maripaludis (MmCpn): qHTS; 330,000 compounds, 0.031% hits; Potency, µM (doses to about 76.9 µM), most hits filed as inhibitors; purified Mm-Cpn ATPase, ADP Transcreener TR-FRET; AID 504842, 2011; Chaperonin Mm-Cpn (Methanococcus maripaludis); note: nearly all actives have a fitted effect of over 80% in size
#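 Purified archaeal chaperonin (25 nM final) was preincubated with compound for 10 min at 37°C, then ATP (10 uM final) was added for 30 min at 37°C in Tris pH 7.4/KCl/MgCl2/DTT buffer. ADP was quantified by HTRF Transcreener TR-FRET.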
# A number is an active result; . = inactive; ? = inconclusive; / = not tested or not shown; [ ] = dose if it differs, or a comment. The list is not random: actives were taken first. Their share in the collection is about 10%. Unless noted, calls come from the whole dose curve; as a rule, active = well fitted curve in the direction sought with a large enough effect; inconclusive = small, poorly fitted or top-dose-only effect, or another doubt; inactive = no such curve, though single readings can be large; an effect the other way counts as inactive or inconclusive.
SMILES,VDR inh,PLK1 PBD block,CCT modulator,Sfp PPTase inh,G9a block,Mm-Cpn inhibitor
c1ccc(Cc2nnc3sc(-c4cccnc4)nn23)cc1,.,30µM,.,?,?,.
COc1ccc(C2c3sc(=O)[nH]c3SCC2C(N)=O)cc1 (stereo not drawn),.,.,.,.,.,.
COc1cc(C(=O)N/C(=C\c2cn(C)c3ccccc23)C(=O)NCCCN2CCOCC2)cc(OC)c1OC,?,17µM,.,.,?,.
O=C(NCCc1ccc(Cl)cc1)c1cc(-c2ccncc2)nc2ccccc12,.,.,.,.,.,.
CCCCC(CC)CN=C(N)NC(N)=NCCCCCCN=C(N)NC(N)=NCC(CC)CCCC (stereo not drawn),.,?,.,14µM,.,?
COc1cccc(Cn2c(=O)n(Cc3ccco3)c(=O)c3oc4ccccc4c32)c1,.,/,/,/,.,/
C[C@@H](c1ccccc1)N1C(=O)[C@H]2[C@H]3[C@H](O)[C@H](O)C/C(=N/OCc4ccccc4)[C@H]3CC[C@@H]2C1=O,/,/,/,.,/,/
COc1ccc(CN2C(=O)C(NC(=O)c3ccccc3OC)(C(F)(F)F)N=C2c2ccccc2)cc1 (stereo not drawn),.,/,/,/,.,/
Cc1ccc(Nc2nnc(SC/C(O)=C(\C#N)c3nc4ccccc4[nH]3)s2)c(C)c1,.,?,.,.,7.1µM,.
Cc1ccccc1NC1=NC(C)(C)N=C(N)N1,.,.,.,.,.[12.7 µM],.
COc1ccc2c(CNCCc3ccccc3)c(C(=O)O)n(Cc3cccc(F)c3)c2c1,.,/,/,/,?,/
COc1cccc(NCc2ccc([N+](=O)[O-])s2)c1,.,.,.,.,13µM,.
CCc1cccc(C)c1NC(=O)CN1C(=O)C2(SCC(=O)N2c2cccc(F)c2)c2ccccc21 (stereo not drawn),.,/,/,/,.,/
CCOC(=O)c1noc2ncnc(Nc3ccc(F)cc3F)c12,.,/,/,/,.,/
COc1ccccc1OCC(=O)Nc1ccc(S(=O)(=O)N2CCOCC2)cc1,.,.,.,.,79.4µM,.
O=C(Nc1ccc(Br)cc1F)c1cc2nc(-c3ccco3)cc(C(F)(F)Cl)n2n1,.,/,/,/,.,/
Cc1ccc(CN(Cc2ccco2)C(=S)NCC(=O)O)cc1,.,.,.,.,31.6µM,.
CCOc1ccc(S(=O)(=O)Nc2ccc(-c3ccc(OC)nn3)cc2)cc1,.,/,/,/,.,/
CCc1nnc2c3ccccc3nc(Nc3ccccc3OC)n12,.,/,/,/,.,/
COc1ccc(OC)c(NC(=O)CCN2CCCC(C)C2)c1 (stereo not drawn),.,.,.,.,?,.
Cc1ccc2onc(CNC(=O)Nc3cc(F)ccc3F)c2c1,.,/,/,/,.,/
COc1ccccc1N(O)C1CC(=O)N(c2ccc(F)cc2)C1=O (stereo not drawn),?,5.32µM,.,?,?,.
O=C(/C=C/c1ccco1)Nc1scc(-c2ccccc2)c1C(=O)O,.,?,.,.,50µM,.
Cc1c(Cl)cccc1NC(=S)NCc1cccn1C,?,16.8µM,.,.,?,.
c1coc(Cn2c(SCc3nc4ccccc4[nH]3)nnc2-c2cnccn2)c1,.,.,.,.,31.6µM,.
SMILES,VDR inh,PLK1 PBD block,CCT modulator,Sfp PPTase inh,G9a block,Mm-Cpn inhibitor
Cc1cc(/C=C2/C(=N)N3C(c4ccccc4)=CSC3=NC2=O)c(C)n1-c1ccccc1,.,.,.,.,50µM,.
Cn1c(=O)c2[nH]c(SCCN3CCOCC3)nc2n(C)c1=S,28µM,27µM,.,/,/,/
Cc1nc(CSc2nsc(C)c2C#N)cs1,.,.,.,.,.,.
COc1ccc(CCNC(=O)CCn2c(=O)c3ccccc3n(Cc3c(C)cc(C)cc3C)c2=O)cc1OC,.,/,/,/,?,/
Nc1cc(-c2ccc(Br)cc2)nn1S(=O)(=O)c1cccc2nsnc12,.,.,.,.,?,.
N#Cc1c(-c2ccco2)cc(-c2cccnc2)nc1N,.,.,.,.,35µM,.
Cc1ccc(C)c(Nc2ncnc3onc(C)c23)c1,.,/,/,/,.,/
